Screening data as filed in PubChem.
PD-1 reverse act = reversal of PD-1 mediated T-cell inhibition; primary human CD4 T cells, PD-L1 beads, CellTiter-Glo 96 h; activation, % (no concentration beside the values); 29,000 tested, under 10 active; AID 2316; call rule not given here;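 also: 0% = median vehicle wells and 100% = positive control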
NOMO-1 viab = STK33 inhibitor candidate reducing NOMO-1 cell viability; inhibition, % (no concentration beside the values); NOMO-1 AML viability, CellTiter-Glo luminescence, 72 h; hit rate 7.5% among 37,000; in the data active = inhibition above about 80%; inconclusive = no clear call, values can overlap the other calls
STK33 kin inh = blocks human STK33 kinase activity | hit rate 0.44% among 27,000 | inhibition, % at 12.5 µM | Q9BYT3 | ADP-Glo luminescence, MBP substrate | AID 2322; in the data active = inhibition above about 20%; inconclusive = no clear call, values can overlap the other calls
Target sequence (Q9BYT3 whole entry, looked up): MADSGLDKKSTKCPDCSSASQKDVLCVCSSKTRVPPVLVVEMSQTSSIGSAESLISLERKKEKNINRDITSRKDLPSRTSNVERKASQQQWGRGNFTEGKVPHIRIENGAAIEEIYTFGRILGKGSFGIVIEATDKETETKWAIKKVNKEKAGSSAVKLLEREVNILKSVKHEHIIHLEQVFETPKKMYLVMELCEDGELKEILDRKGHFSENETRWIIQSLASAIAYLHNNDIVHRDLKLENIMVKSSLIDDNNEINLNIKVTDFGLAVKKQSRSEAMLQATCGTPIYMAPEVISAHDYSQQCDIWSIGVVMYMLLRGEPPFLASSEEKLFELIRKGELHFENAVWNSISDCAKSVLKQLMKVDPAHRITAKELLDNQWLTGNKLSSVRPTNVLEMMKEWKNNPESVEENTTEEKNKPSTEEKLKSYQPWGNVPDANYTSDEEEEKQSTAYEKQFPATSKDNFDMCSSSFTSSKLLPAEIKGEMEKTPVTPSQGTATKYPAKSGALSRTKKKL
* = called active by the depositor. Many of the other results were omitted from the sample, so hits are more common in it than they were.

What do the screens show for `CNC[C@@H]1Oc2c(N)cccc2C(=O)N([C@@H](C)CO)C[C@H]1C`?
PD-1 reverse act: 2; NOMO-1 viab: 6

Results for CCOC(=O)Nc1cc(=O)c2ccccc2o1 ?
PD-1 reverse act: 3; NOMO-1 viab: 119*; STK33 kin inh: 4

What do the screens show for `C[C@H]1CN([C@@H](C)CO)C(=O)c2cccc(NC(=O)CCCCCC(=O)Nc3ccccc3N)c2O[C@@H]1CN(C)S(C)(=O)=O`?
PD-1 reverse act: -1; NOMO-1 viab: 13

Results for C[C@@H]1CCCCO[C@H](CN(C)CC2CCCCC2)[C@@H](C)CN([C@H](C)CO)C(=O)c2cc(NC(=O)Nc3cccc4ccccc34)ccc2O1 ?
PD-1 reverse act: -9; NOMO-1 viab: 128*; STK33 kin inh: 4

What do the screens show for `C[C@@H]1CN([C@@H](C)CO)C(=O)c2cc(NC(=O)Cc3ccccc3)ccc2O[C@H]1CN(C)Cc1ccc(C(=O)Nc2ccccc2N)cc1`?
PD-1 reverse act: -1; NOMO-1 viab: inconclusive

Results for CC1(C)CC[C@]2(C(=O)O)CC[C@]3(C)C(=CCC4[C@@]5(C)CC[C@H](O[C@@H]6O[C@H](C(=O)O)[C@@H](O[C@@H]7O[C@H](CO)[C@@H](O)[C@H](O)[C@H]7O)[C@H](O)[C@H]6O[C@@H]6O[C@H](CO)[C@@H](O)[C@H](O)[C@H]6O)C(C)(C)C5CC[C@]43C)C2C1 (stereo not given in full) ?
PD-1 reverse act: -1; NOMO-1 viab: 54; STK33 kin inh: -7

How did O=C(/C=C/c1ccccc1)C1C(=O)C(=O)N(c2ccccc2)C1c1ccccc1 (stereo not given) do in these assays?
PD-1 reverse act: 1; NOMO-1 viab: 5

Results for COc1ccc(S(=O)(=O)Nc2ccc3c(c2)C(=O)N([C@H](C)CO)C[C@@H](C)[C@H](CN(C)Cc2ccc(C(=O)Nc4ccccc4N)cc2)O3)cc1 ?
PD-1 reverse act: 2; NOMO-1 viab: -1

How did C[C@@H]1CN([C@H](C)CO)C(=O)Cc2cc(NC(=O)Nc3ccc(C(F)(F)F)cc3)ccc2O[C@H]1CN(C)Cc1ccc(Cl)c(Cl)c1 do in these assays?
PD-1 reverse act: 1; NOMO-1 viab: 31; STK33 kin inh: -3

What do the screens show for `C[C@@H]1CC[C@H](O)/C=C/C(=O)O[C@H](C)CC[C@H](O)/C=C/C(=O)O1`?
PD-1 reverse act: -1; NOMO-1 viab: 108*; STK33 kin inh: -2

Results for C[C@@H]1CN([C@@H](C)CO)C(=O)c2cc(NC(=O)Nc3ccc(C(F)(F)F)cc3)ccc2O[C@@H]1CN(C)Cc1ccc2c(c1)OCO2 ?
PD-1 reverse act: -2; NOMO-1 viab: 112*; STK33 kin inh: 2

What do the screens show for `C[C@@H]1CN([C@H](C)CO)C(=O)c2cc(NS(=O)(=O)c3ccc(F)cc3)ccc2O[C@H]1CN(C)Cc1ccc2c(c1)OCO2`?
NOMO-1 viab: -6

How did N#Cc1c(N)nc(Sc2ccc(Cl)cc2)c(C#N)c1-c1ccccc1 do in these assays?
PD-1 reverse act: 0; NOMO-1 viab: 102*

Results for CC(C)NC(=O)N(C)C[C@H]1Oc2c(NC(=O)Nc3ccccc3)cccc2C(=O)N([C@@H](C)CO)C[C@H]1C ?
PD-1 reverse act: 0; NOMO-1 viab: 2

How did C[C@@H]1CN([C@H](C)CO)C(=O)Cc2cc(NC(=O)Cc3ccccc3)ccc2O[C@H]1CN(C)S(=O)(=O)c1cn(C)cn1 do in these assays?
PD-1 reverse act: 0; NOMO-1 viab: -19; STK33 kin inh: 0

What do the screens show for `C[C@H]1CN([C@@H](C)CO)C(=O)CCCn2nncc2CO[C@H]1CN(C)S(=O)(=O)c1ccc(-c2ccccc2)cc1`?
STK33 kin inh: 4

Results for C[C@H]1CN([C@@H](C)CO)C(=O)Cc2cc(NC(=O)Cc3cn(C)c4ccccc34)ccc2O[C@H]1CN(C)Cc1ccc(C(=O)Nc2ccccc2N)cc1 ?
PD-1 reverse act: -2; NOMO-1 viab: 120*

Results for C[C@@H]1CN([C@H](C)CO)C(=O)c2cc(NS(=O)(=O)c3ccc(F)cc3)ccc2O[C@H]1CN(C)S(=O)(=O)c1ccc(F)cc1 ?
PD-1 reverse act: -1; NOMO-1 viab: -20; STK33 kin inh: 0

Results for CC(C)(C)c1cc(NC(=O)CSc2n[nH]c(N)n2)cc(C(C)(C)C)c1 ?
NOMO-1 viab: 40; STK33 kin inh: -4

How did Cc1ccnc(NC(c2ccccn2)c2ccc3ccc(C)nc3c2O)c1 (stereo not given) do in these assays?
PD-1 reverse act: -14; NOMO-1 viab: 116*; STK33 kin inh: -1

Results for C[C@H](CO)N1C[C@H](C)[C@H](CN(C)S(=O)(=O)c2ccccc2)Oc2ccc(NC(=O)Cc3ccccc3)cc2C1=O ?
NOMO-1 viab: 19

Results for Cc1noc(C)c1NC(=O)N(C)C[C@@H]1Oc2c(NC(=O)c3ccc(-c4nccs4)cc3)cccc2C(=O)N([C@@H](C)CO)C[C@H]1C ?
PD-1 reverse act: 3; NOMO-1 viab: -18

Results for Cc1noc(C)c1NC(=O)Nc1ccc2c(c1)C(=O)N([C@@H](C)CO)C[C@H](C)[C@@H](CN(C)S(=O)(=O)c1ccc(F)cc1)O2 ?
PD-1 reverse act: 1; NOMO-1 viab: -7

How did C/C(=N\O)c1ccc2c(c1)CCO2 do in these assays?
PD-1 reverse act: 1; NOMO-1 viab: 17

How did C[C@@H]1CN([C@H](C)CO)C(=O)Cc2cc(NS(=O)(=O)c3ccccc3)ccc2O[C@@H]1CN(C)C(=O)Nc1cccc2ccccc12 do in these assays?
PD-1 reverse act: 1; NOMO-1 viab: 10; STK33 kin inh: 1

What do the screens show for `COc1ccc(NC(=O)Nc2ccc3c(c2)CC(=O)N([C@@H](C)CO)C[C@H](C)[C@H](CN(C)C(=O)Nc2ccccc2)O3)cc1`?
NOMO-1 viab: 9; STK33 kin inh: 2

How did COC(=O)C1=C(C)NC(C)=C(C(=O)OC)C1 do in these assays?
PD-1 reverse act: -1; NOMO-1 viab: 72

Results for CCOC(=O)c1cc(COc2ccc3oc4ccccc4c3c2)c(C)o1 ?
NOMO-1 viab: 32; STK33 kin inh: -1

What do the screens show for `C[C@@H]1CN([C@H](C)CO)C(=O)c2cccc(NC(=O)CCCCCC(=O)Nc3ccccc3N)c2O[C@@H]1CN(C)Cc1ccc(-c2ccccc2)cc1`?
PD-1 reverse act: 0; NOMO-1 viab: 126*

How did C=C1[C@@H]2CC[C@H]3[C@@]4(C)C(C[C@H](OC(=O)[C@]5(C)O[C@@H]5C)[C@]3(C2)[C@@H]1OC(C)=O)[C@](C)(C(=O)OC)CC[C@H]4OC(C)=O (stereo not given in full) do in these assays?
PD-1 reverse act: -1; NOMO-1 viab: 88*; STK33 kin inh: -4

How did COC(=O)c1sc(NC(=S)Nc2cccc(Cn3cc(Cl)cn3)c2)c(C(=O)OC)c1C do in these assays?
PD-1 reverse act: -3; NOMO-1 viab: inconclusive; STK33 kin inh: 3

What do the screens show for `Cc1cc(Br)ccc1OCC(=O)NC(=S)Nc1ccccc1C(N)=O`?
NOMO-1 viab: -7; STK33 kin inh: 0

How did C[C@@H]1CN([C@@H](C)CO)C(=O)c2cccc(NC(=O)Nc3ccccc3)c2O[C@H]1CN(C)Cc1ccc(C(F)(F)F)cc1 do in these assays?
PD-1 reverse act: -6; NOMO-1 viab: 88*

How did CC(=O)c1cccc(NC(=O)C(C)NS(=O)(=O)c2ccc(C)cc2)c1 (stereo not given) do in these assays?
PD-1 reverse act: 0; NOMO-1 viab: 15; STK33 kin inh: 2

Results for C[C@H]1CN([C@@H](C)CO)C(=O)Cc2cc(NS(=O)(=O)c3ccc(Cl)cc3)ccc2O[C@H]1CN(C)Cc1ccccc1 ?
PD-1 reverse act: 0; NOMO-1 viab: 101*
